# Among all 310,000 compounds or so, about 14,000 (4.5%) showed an effect of 50% or more. Effects have a minus sign here. For the sample, strong results were picked, then their nearest neighbours and some compounds at random.
# Molecular target: human ether-à-go-go-related gene (hERG) potassium channel (human, UniProt Q12809)
# Experiment: primary screen, population patch clamp on CHO cells stably expressing hERG; higher = less effect of the substance
# 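Further: peak tail current of the secondary pulse compared with the same well before compound.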
# Sequence of human ether-à-go-go-related gene (hERG) potassium channel (Q12809 whole entry, looked up): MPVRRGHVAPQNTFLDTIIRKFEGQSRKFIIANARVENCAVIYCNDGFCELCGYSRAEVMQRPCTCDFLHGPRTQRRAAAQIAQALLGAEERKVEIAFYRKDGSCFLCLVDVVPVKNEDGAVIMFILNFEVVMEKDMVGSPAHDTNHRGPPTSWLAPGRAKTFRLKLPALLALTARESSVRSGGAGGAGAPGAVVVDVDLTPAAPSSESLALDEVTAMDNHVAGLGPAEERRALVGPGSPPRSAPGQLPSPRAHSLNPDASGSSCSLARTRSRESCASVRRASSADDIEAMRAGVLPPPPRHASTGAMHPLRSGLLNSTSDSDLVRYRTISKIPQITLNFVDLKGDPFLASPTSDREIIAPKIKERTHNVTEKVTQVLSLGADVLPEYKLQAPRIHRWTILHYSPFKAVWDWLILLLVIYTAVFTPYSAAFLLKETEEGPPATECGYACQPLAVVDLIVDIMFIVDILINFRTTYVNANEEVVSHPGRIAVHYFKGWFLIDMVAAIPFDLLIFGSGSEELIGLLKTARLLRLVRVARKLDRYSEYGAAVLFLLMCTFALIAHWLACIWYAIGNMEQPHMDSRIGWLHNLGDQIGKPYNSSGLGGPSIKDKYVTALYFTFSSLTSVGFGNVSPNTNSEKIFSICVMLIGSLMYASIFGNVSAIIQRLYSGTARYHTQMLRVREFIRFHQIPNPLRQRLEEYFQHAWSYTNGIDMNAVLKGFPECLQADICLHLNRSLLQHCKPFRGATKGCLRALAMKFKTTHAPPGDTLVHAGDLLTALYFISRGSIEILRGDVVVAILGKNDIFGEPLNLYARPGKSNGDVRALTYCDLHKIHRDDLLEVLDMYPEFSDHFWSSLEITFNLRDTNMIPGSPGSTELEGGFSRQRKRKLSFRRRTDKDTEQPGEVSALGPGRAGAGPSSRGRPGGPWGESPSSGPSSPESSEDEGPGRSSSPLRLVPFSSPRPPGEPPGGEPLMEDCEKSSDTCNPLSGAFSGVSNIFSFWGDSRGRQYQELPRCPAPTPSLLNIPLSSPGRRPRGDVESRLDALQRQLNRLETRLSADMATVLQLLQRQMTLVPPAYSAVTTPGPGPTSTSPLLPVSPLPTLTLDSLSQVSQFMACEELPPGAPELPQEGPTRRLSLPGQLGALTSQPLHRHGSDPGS
row,SMILES,"hERG current change (%, negative = inhibition) at 10uM [%]"
1,Cc1cc2ccccc2c(=O)n1CC(=O)NCc1ccco1,13.8
2,O=[N+]([O-])c1ccc(S(=O)(=O)NCC(c2cccnc2)N2CCc3ccccc3C2)cc1 (stereo not drawn),-35.6
3,Fc1ccc(N2CCN(C3=Nc4cccc5cccc3c45)CC2)cc1,-77
4,Cc1ccc(S(=O)(=O)N2CCC(C(=O)Nc3ccccc3N3CCCCC3)CC2)cc1C,-9.46
5,O=C(CNC(=O)c1cccnc1)N/N=C/c1cccnc1,8.4
6,CCOC(=O)N1CCN(S(=O)(=O)c2ccc3c(c2)oc(=O)n3C)CC1,-0.295
7,COc1ccc(OC)c(/C=C/C(=O)N(C)CC(=O)Nc2ccc(N3CCOCC3)cc2)c1,-8.78
8,CCOC(=O)Cc1csc(NC(=S)NC(=O)c2ccc([N+](=O)[O-])cc2)n1,13.8
9,CN1CC(=O)N=C1N,8.56
10,CCc1nc2cc([N+](=O)[O-])c([N+](=O)[O-])cc2[nH]1,-14.5
11,CC(NC(=O)c1c(F)cccc1Cl)c1ccc(-n2ccnc2)cc1 (stereo not drawn),-27
12,Cc1csc(NC(=O)CSc2ccc(-c3ccc(F)cc3)nn2)n1,-26.8
13,OCCN1CCN(c2nc(-c3ccccc3O)nc3ccccc23)CC1,-25.1
14,Cc1ccc(F)cc1NC(=O)CN1CCN(c2ccccn2)CC1,-35.2
15,O=C(CN1CCSCC1)N/N=C/c1ccc(Cl)cc1,-12.5
16,COc1ccccc1C(=O)Nc1ccnn1C1CCN(Cc2ccccc2OCCO)CC1,-78.7
17,COc1ccc(NC(=O)CC2Oc3ccc(C)cc3NC2=O)cc1 (stereo not drawn),11.3
18,CC(=O)Nc1cccc(C(=O)OCc2csc(CC(=O)Nc3ccccc3C)n2)c1,-14
19,O=C(C[n+]1cc(-c2ccccc2)n2c1CCC2)Nc1nc(-c2ccccc2)cs1.[Cl-],-35.1
20,CCN(CC(=O)Nc1c(F)cccc1F)C(=O)C1CC1,3.28
21,CCCSc1nc(C)c2cc(C)cc(C)c2n1,10.9
22,CCc1nnc(NC(=O)CCC(=O)NC2CC2)s1,-50.5

row,SMILES,"hERG current change (%, negative = inhibition) at 10uM [%]"
1,O=C(Nc1ccccc1)C1CCN(S(=O)(=O)c2cccs2)CC1,-16.4
2,Cc1sc(NC(=O)c2cc(-c3ccc(Cl)cc3)nc3ccccc23)c(C(N)=O)c1C,5.31
3,COc1ccc(CN2CCCC(C(=O)N3CCCCC3)C2)cc1OC.O=C(O)C(=O)O (stereo not drawn),-25.5
4,CCC(C)(NC(=O)Cc1c[nH]c2ccccc12)C(=O)NC1CCCCC1 (stereo not drawn),2.32
5,COc1cccc(OC)c1OCCNCC1COc2ccccc2O1.Cl (stereo not drawn),-22.5
6,CCN1CCc2c(sc(NC(=O)c3ccc(S(=O)(=O)N4CCOCC4)cc3)c2C(=O)OC)C1.Cl,-42.2
7,COC(=O)c1ccccc1Oc1nc(Cl)cc(OC)n1,-12.1
8,COc1ccccc1C(=O)NNC1=C(C(=O)C(F)(F)F)CCC1,-2.03
9,Cc1ccc(C(=O)N2CCN(c3ccc([N+](=O)[O-])cc3)CC2)o1,-80.2
10,CC(=O)Nc1cc(C(=O)N(C)Cc2ccco2)ccc1Sc1ccc(Cl)cc1,-66.7
11,CCOC(=O)c1[nH]ncc1CN1CCC(Cc2cccc(OC)c2)(C(=O)OCC)CC1,-37.6
12,COC(=O)C1CCN(Cc2nnc(-c3ccccc3)o2)CC1,16.1
13,O=C(CN1C(=O)COc2ccccc21)NCCN1CCCC1,13.6
14,OC1(Cc2cc(-c3ccccc3)no2)CCN(CCCc2ccccc2)CC1,-77
15,O=C(CNc1cccc2ccccc12)N/N=C/c1cccc(Oc2ccccc2)c1,18.2
16,C[C@H](O)[C@@]1(O)CC[C@H]2[C@@H]3CC[C@@H]4C[C@H](O)CC[C@]4(C)[C@H]3CC[C@@]21C,-0.0961
17,Cc1cc(C(=O)CN2C(=O)CN(C)C2=O)c(C)n1-c1cccc(S(=O)(=O)N2CCOCC2)c1,-49.8
18,O=C(CCCN1C(=O)c2ccccc2C1=O)Nc1cccc(S(=O)(=O)NC2=NCCC2)c1,13.5
19,CCN1CCN(c2nc(NCCO)c3ccccc3n2)CC1.Cl,-16.7
20,Cc1ccc(SCCOCCN2CCc3ccccc3C2)cc1,-60.5
21,CS(=O)(=O)N1CCN(CC2CC3C=CC2C3)CC1.O=C(O)C(=O)O (stereo not drawn),5.01
22,COc1cc(NS(=O)(=O)c2ccc(NC(=O)C34CC5CC(CC(C5)C3)C4)cc2)ncn1,-4.59

row,SMILES,"hERG current change (%, negative = inhibition) at 10uM [%]"
1,CCOC(=O)C1(CCOc2ccccc2)CCN(CC=C(C)C)CC1,-50.2
2,CN(Cc1ccccc1Cl)C(=O)c1cc2ccccc2o1,-2.37
3,CCN(Cc1ccc(C#CCCO)cc1)CC1CCCN(CCc2cccc(OC)c2)C1 (stereo not drawn),-58.5
4,CCCc1[nH]nc2c1C(c1ccc(OC)c(Cn3nnc4ccccc43)c1)C(C#N)=C(N)O2 (stereo not drawn),-29.1
5,C=CCOc1ccccc1C1C2=C(CC(C)(C)CC2=O)Nc2c1c(=O)n(C)c(=O)n2C (stereo not drawn),-3.8
6,COc1cc(CN2CCCC(C(=O)N3CCc4ccccc4C3)C2)cc(OC)c1OC (stereo not drawn),-62
7,CCOC(=O)c1[nH]ncc1CN1CCC(Cc2ccccc2)(C(=O)OCC)CC1,-35.3
8,O=[N+]([O-])c1ccc(N2CCN(c3ccc(F)cc3)CC2)cn1,-48.7
9,Cc1c(S(=O)(=O)c2ccccn2)c(N)n(Cc2ccccc2)c1C,0.158
10,O=C(Nc1ccc(Cl)c([N+](=O)[O-])c1)c1ccc(NCCCN2CCOCC2)c([N+](=O)[O-])c1,-10.2
11,O=C(c1ccccc1Cl)N(Cc1ccc(Cl)c(Cl)c1)N1C(=O)CCCC1=O,-6.37
12,CCOC(=O)c1nc(C)n(-c2cc(Cl)ccc2Cl)n1,1.64
13,Cc1c(C)c2ccc(OS(C)(=O)=O)cc2oc1=O,-58.4
14,O=C(c1ccc(Cl)cc1)c1cc(-c2ccccn2)c(N2CCOCC2)s1,-54.9
15,COc1cc(NC(=O)CCCN2C(=O)NC(C)(C)C2=O)cc(OC)c1,12.2
16,CC(C)CNS(=O)(=O)c1ccc(CCC(=O)N2CCCC2)cc1,24.4
17,COCCN(C(=O)Nc1ccccc1OC)c1nc2ccccc2s1,19.9
18,CCC(=O)Nc1ccc(NC(=O)c2cc3ccccc3o2)cc1,-2.45
19,CC(C)N(C(=O)Cn1cnc2cc([N+](=O)[O-])ccc2c1=O)C(C)C,7.76
20,CCCOc1ccccc1-c1nc2n[nH]nc2c(=O)[nH]1,-56.3
21,CC(=O)c1cccc(CN2CCN(CCc3ccccc3)C(CCO)C2)c1 (stereo not drawn),-53.3
22,CN(C)CCCN(C(=O)c1ccc(S(=O)(=O)N(C)Cc2ccccc2)cc1)c1nc2c(F)cccc2s1.Cl,-38.2

row,SMILES,"hERG current change (%, negative = inhibition) at 10uM [%]"
1,c1ccc(CCCc2nc(-c3ccccn3)no2)cc1,-7.53
2,CCN(CC)S(=O)(=O)c1ccc(N2CCOCC2)c(NC(=O)COc2ccccc2C#N)c1,-3.3
3,CCc1nn(CC(=O)NCCCN2CCCC2=O)c(=O)c2cc3sccc3n12,-12.3
4,O=C(c1cccc([N+](=O)[O-])c1)N1CCN(c2ncccn2)CC1,-8.55
5,COc1ccc(C(CCNC(C)c2ccccc2)C(C)C)cc1 (stereo not drawn),-4.48
6,O=C(Nc1ccc(Cl)cn1)c1cccc(S(=O)(=O)N2CCCC2)c1,-50.9
7,CC1(C)Cc2c(sc3nc4n(-c5ccccc5)c(=O)c(CCC(=O)O)nn4c(=O)c23)CO1,12.9
8,Cc1csc(NC(=O)CSc2nccn2Cc2ccco2)n1,4.55
9,O=C(c1ccco1)N1CCN(C(=O)c2oc(=O)c3ccccc3c2-c2ccccc2)CC1,-50.7
10,Cl.N=c1n(CCO)c2ccccc2n1CCN1CCCCC1,6.77
11,CCOC(=O)c1c(NC(=O)CSc2nnnn2-c2ccccc2OCC)sc2c1CC(C)(C)NC2(C)C,-71.2
12,C=CCc1cc(C=O)cc(OCC)c1OCc1ccc(Cl)cc1,31.4
13,COC(=O)c1ccc(-n2nnnc2SC)cc1,3.46
14,O=C(COc1ccccc1)N1CCN(c2nnc(-c3ccccc3)c3ccccc23)CC1,-65.3
15,CC(c1ccco1)N(C(=O)c1ccccc1NS(=O)(=O)c1ccc(Cl)c([N+](=O)[O-])c1)c1ccccn1 (stereo not drawn),-6.14
16,CCOC(=O)c1oc2ccccc2c1NC(=O)COc1cccc(OC)c1,10.4
17,O=C(NCCc1ccccc1)C1CCC(=O)N1CCc1ccccc1 (stereo not drawn),8.78
18,O=C(Cc1ccccc1)N1CCC(c2nc3ccccc3[nH]2)CC1,-18.9
19,C[n+]1c(/C=C/c2ccc(O)cc2)ccc2ccccc21.[I-],-40.3
20,CCN(CC)P(=O)(Nc1ccc([N+](=O)[O-])cc1)c1c(C)nn(CCC#N)c1NC(=O)c1ccc(Cl)cc1Cl (stereo not drawn),3.17
21,Cc1ccc(CN2CCN(Cc3nc(C(C)C)cs3)CC2CCO)cc1 (stereo not drawn),-68.5
